# Publication PMC7862700, “An all-to-all approach to the identification of sequence-specific readers for epigenetic DNA modifications on cytosine”
# Assays:
# Assay in all cases: DAPPL (digital affinity profiling via proximity ligation, sequencing); 10 mM Tris-HCl pH 7.5, 50 mM NaCl, 1 mM DTT, 4% glycerol, room temperature, 30 min; GST-TFs on glutathione beads, 16-mer random dsDNA library, 0.1% formaldehyde crosslink after washing; high values mean tight binding
# FLI1 = molecular target: T1, FLI1 (Homo sapiens, UniProt Q01543 1-452); conditions: protein: recombinant; tags: N-terminal GST; dsDNA, one strand shown
# T1 sequence: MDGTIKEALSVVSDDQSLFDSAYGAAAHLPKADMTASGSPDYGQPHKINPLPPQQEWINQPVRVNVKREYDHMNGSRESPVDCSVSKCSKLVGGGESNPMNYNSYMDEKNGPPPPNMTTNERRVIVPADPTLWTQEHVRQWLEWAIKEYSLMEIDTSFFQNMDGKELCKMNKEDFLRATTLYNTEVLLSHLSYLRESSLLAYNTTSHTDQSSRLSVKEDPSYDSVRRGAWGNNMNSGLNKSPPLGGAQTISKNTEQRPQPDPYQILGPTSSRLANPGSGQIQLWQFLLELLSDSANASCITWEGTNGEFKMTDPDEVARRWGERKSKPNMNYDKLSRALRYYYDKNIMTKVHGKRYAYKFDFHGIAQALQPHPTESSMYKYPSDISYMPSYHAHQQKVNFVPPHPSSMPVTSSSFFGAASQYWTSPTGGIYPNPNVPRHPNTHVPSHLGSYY
# In short: (§1)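 GST fusions of human transcription factors were expressed in yeast and captured with glutathione beads. Once given DNA barcodes and pooled alongside a tag-only sample, they were incubated for 30 min at room temperature with 200 nmole of a random double-stranded 16-mer DNA library in Tris/NaCl/DTT/glycerol buffer, then washed, crosslinked (0.1% formaldehyde), proximity-ligated, PCR-amplified and sequenced on an Illumina NextSeq500. The binding signal of each hexamer is its read frequency for a factor divided by its frequency for the tag-only sample.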
# ELK1 = molecular target: T2, ELK1 (Homo sapiens, UniProt P19419 1-428); conditions: protein: recombinant; tags: N-terminal GST; dsDNA, one strand shown
# T2 sequence: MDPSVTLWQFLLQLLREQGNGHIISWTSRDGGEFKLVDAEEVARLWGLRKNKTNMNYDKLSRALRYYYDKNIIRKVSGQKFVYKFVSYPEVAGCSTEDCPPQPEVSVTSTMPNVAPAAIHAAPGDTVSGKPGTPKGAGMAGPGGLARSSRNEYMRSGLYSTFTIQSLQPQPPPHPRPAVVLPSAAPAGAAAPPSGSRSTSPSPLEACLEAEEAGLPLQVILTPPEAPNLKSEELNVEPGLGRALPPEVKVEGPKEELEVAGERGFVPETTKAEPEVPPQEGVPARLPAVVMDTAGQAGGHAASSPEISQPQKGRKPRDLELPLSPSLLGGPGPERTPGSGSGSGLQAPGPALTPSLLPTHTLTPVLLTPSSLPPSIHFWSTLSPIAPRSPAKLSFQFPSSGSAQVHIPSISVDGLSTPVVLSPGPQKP
# In short: as §1
# GABPA = molecular target: T3, GABPA (Homo sapiens, UniProt Q06546 1-454); conditions: protein: recombinant; tags: N-terminal GST; dsDNA, one strand shown
# T3 sequence: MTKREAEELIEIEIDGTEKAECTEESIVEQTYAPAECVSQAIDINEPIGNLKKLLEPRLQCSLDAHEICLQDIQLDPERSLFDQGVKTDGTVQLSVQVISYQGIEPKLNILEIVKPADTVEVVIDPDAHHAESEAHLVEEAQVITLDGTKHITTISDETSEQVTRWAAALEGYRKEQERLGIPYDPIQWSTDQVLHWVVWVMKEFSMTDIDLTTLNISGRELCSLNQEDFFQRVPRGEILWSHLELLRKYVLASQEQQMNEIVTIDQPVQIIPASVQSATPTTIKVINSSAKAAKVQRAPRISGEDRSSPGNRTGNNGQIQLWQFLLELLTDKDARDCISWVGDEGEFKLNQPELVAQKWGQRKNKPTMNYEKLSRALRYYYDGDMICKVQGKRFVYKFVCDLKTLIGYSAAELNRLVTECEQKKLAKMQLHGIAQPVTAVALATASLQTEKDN
# In short: as §1
# ERG = molecular target: T4, ERG (Homo sapiens, UniProt P11308 1-479); conditions: protein: recombinant; tags: N-terminal GST; dsDNA, one strand shown
# T4 sequence: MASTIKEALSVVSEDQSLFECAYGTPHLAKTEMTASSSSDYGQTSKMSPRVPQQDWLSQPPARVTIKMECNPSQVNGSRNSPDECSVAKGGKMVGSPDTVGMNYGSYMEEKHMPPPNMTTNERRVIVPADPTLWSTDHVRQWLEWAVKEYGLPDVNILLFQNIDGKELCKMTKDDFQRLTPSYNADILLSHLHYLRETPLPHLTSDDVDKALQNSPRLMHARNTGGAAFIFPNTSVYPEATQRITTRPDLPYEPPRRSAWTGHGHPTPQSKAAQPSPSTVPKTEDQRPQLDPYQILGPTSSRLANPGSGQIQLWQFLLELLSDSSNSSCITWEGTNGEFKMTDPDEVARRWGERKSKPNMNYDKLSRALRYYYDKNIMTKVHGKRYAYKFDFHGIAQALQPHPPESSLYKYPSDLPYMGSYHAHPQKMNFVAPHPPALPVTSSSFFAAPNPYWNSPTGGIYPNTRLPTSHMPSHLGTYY
# In short: as §1
# ELF1 = ELF1 (Homo sapiens, UniProt P32519 1-619); conditions: protein: recombinant; tags: N-terminal GST; dsDNA, one strand shown
# Sequence of ELF1 (P32519 whole entry): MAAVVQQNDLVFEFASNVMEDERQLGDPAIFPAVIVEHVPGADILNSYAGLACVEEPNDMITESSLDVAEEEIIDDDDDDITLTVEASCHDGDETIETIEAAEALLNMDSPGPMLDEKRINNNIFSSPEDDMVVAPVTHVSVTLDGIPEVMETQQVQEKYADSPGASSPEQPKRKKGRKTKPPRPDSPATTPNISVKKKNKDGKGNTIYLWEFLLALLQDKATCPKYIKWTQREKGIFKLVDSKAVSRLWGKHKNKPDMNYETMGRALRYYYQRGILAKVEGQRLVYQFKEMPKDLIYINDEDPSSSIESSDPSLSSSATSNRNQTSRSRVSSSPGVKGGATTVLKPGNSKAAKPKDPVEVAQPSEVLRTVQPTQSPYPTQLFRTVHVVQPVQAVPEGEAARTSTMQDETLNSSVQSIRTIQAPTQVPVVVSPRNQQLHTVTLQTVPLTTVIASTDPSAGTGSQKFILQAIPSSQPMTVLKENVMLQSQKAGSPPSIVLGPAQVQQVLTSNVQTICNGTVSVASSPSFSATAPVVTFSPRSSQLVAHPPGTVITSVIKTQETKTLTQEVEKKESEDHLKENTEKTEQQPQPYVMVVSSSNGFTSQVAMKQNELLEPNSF
# In short: as §1
# EHF = molecular target: T5, EHF (Homo sapiens, UniProt Q9NZC4 1-300); conditions: protein: recombinant; tags: N-terminal GST; dsDNA, one strand shown
# T5 sequence: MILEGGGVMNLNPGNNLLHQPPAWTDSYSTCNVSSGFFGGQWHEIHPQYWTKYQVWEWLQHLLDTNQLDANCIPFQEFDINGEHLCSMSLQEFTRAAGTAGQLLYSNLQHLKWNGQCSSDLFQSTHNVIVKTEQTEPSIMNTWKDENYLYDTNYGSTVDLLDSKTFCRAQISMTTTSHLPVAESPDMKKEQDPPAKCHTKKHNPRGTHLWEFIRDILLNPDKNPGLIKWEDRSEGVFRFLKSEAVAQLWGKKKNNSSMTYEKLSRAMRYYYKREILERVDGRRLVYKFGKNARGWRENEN
# In short: as §1
# SPI1 = SPI1 (Homo sapiens, UniProt P17947 1-270); conditions: protein: recombinant; tags: N-terminal GST; dsDNA, one strand shown
# In short: as §1
# SPIB = SPIB (Homo sapiens, UniProt Q01892 1-262); conditions: protein: recombinant; tags: N-terminal GST; dsDNA, one strand shown
# Sequence of SPIB (Q01892 whole entry): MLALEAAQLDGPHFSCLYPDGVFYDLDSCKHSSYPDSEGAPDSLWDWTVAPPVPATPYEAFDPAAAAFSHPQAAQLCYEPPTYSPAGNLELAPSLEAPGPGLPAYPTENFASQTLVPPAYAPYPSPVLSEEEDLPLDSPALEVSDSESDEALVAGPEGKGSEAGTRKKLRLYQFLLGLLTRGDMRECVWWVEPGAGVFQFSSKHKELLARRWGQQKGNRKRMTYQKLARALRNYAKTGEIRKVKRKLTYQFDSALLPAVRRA
# In short: as §1
# ELK3 = molecular target: T6, ELK3 (Homo sapiens, UniProt P41970 1-407); conditions: protein: recombinant; tags: N-terminal GST; dsDNA, one strand shown
# T6 sequence: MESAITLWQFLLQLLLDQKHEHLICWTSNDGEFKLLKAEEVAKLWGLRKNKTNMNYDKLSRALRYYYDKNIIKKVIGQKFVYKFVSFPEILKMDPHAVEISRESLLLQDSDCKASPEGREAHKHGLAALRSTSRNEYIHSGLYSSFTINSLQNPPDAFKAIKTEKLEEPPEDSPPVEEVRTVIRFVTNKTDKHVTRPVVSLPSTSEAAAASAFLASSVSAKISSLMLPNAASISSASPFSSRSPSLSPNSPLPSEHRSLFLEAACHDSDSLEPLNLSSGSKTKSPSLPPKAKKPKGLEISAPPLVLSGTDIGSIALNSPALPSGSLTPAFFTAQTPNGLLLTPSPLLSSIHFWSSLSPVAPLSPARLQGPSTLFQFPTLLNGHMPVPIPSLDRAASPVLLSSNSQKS
# In short: as §1
# FEV = molecular target: T7, FEV (Homo sapiens, UniProt Q99581 1-238); conditions: protein: recombinant; tags: N-terminal GST; dsDNA, one strand shown
# T7 sequence: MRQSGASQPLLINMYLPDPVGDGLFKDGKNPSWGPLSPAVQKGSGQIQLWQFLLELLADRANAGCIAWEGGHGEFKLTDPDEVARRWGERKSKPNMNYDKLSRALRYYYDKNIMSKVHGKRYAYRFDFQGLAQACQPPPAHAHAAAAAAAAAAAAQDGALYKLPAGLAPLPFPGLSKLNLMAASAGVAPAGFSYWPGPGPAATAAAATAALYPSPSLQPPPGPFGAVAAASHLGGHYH
# In short: as §1
# ETV5 = ETV5 (Homo sapiens, UniProt P41161 1-510); conditions: protein: recombinant; tags: N-terminal GST; dsDNA, one strand shown
# Sequence of ETV5 (P41161 whole entry): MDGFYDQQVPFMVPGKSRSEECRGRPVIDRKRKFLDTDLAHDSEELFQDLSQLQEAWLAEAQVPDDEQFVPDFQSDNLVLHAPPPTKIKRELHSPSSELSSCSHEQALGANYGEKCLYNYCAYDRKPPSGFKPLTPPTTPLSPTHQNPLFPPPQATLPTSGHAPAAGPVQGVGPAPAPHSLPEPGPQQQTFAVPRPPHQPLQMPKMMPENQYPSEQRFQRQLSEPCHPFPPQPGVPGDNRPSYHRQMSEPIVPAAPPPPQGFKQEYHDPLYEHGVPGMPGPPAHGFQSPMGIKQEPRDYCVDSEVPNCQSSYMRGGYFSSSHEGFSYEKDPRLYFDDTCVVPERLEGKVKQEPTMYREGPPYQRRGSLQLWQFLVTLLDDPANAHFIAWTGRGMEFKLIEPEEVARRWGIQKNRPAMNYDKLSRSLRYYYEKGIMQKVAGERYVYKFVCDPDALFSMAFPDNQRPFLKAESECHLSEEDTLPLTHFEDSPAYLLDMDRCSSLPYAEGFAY
# In short: as §1
# HSF1 = HSF1 (Homo sapiens, UniProt Q00613 1-529); conditions: protein: recombinant; tags: N-terminal GST; chain copies: 3; dsDNA, one strand shown
# Sequence of HSF1 (Q00613 whole entry): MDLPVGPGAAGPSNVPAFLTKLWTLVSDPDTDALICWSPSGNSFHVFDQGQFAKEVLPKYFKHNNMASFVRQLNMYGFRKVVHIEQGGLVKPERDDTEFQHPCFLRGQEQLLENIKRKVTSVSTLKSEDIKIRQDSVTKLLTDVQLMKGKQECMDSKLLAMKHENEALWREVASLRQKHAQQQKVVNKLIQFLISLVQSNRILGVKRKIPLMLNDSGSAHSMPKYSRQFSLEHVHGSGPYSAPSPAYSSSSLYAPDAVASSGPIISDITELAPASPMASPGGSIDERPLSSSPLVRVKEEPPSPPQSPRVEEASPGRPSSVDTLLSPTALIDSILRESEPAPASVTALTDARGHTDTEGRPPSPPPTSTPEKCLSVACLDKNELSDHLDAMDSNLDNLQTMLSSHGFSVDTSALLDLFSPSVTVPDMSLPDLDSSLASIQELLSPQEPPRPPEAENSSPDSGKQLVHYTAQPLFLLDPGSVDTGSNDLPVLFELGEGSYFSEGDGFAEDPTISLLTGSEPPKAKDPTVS
# In short: as §1
# SPIC = molecular target: T8, SPIC (Homo sapiens, UniProt Q8N5J4 1-248); conditions: protein: recombinant; tags: N-terminal GST; dsDNA, one strand shown
# T8 sequence: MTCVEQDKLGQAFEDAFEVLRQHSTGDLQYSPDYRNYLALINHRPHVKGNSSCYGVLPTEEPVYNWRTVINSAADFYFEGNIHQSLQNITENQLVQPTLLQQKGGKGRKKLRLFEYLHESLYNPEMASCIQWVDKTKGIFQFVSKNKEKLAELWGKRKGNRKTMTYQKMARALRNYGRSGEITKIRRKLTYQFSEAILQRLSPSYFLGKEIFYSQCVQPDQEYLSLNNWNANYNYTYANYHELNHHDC
# In short: as §1
# ELF4 = ELF4 (Homo sapiens, UniProt Q99607 1-663); conditions: protein: recombinant; tags: N-terminal GST; dsDNA, one strand shown
# Sequence of ELF4 (Q99607 whole entry): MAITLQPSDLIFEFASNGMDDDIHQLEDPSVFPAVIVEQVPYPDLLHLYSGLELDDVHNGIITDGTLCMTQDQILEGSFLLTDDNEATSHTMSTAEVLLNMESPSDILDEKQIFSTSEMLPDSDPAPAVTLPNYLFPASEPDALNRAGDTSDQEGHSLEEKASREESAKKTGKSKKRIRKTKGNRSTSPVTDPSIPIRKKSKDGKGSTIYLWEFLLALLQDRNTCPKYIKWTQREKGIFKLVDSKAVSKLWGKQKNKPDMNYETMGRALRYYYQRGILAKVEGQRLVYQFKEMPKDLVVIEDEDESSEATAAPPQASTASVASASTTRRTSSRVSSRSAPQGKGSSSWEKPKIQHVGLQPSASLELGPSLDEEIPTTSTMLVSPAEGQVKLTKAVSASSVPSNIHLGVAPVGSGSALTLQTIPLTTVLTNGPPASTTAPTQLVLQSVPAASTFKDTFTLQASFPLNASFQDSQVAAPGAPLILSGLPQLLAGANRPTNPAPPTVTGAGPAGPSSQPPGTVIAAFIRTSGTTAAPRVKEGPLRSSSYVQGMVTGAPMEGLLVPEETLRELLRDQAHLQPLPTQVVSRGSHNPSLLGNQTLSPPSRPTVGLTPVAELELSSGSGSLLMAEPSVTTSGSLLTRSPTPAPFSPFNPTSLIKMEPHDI
# In short: as §1
# ELK4 = molecular target: T9, ELK4 (Homo sapiens, UniProt P28324-2 1-405); conditions: protein: recombinant; tags: N-terminal GST; dsDNA, one strand shown
# T9 sequence: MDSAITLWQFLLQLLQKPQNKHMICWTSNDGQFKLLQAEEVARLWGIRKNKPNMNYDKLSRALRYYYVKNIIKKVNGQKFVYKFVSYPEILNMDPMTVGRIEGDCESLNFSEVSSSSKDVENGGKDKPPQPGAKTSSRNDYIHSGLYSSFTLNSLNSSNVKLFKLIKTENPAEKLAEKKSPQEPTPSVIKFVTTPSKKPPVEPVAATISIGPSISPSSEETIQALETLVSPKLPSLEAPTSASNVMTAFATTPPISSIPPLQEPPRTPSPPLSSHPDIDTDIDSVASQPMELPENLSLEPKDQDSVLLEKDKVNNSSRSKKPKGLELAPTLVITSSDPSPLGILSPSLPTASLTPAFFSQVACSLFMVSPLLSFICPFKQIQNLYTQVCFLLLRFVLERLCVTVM
# In short: as §1
# ETV2 = molecular target: T10, ETV2 (Homo sapiens, UniProt O00321 1-342); conditions: protein: recombinant; tags: N-terminal GST; dsDNA, one strand shown
# T10 sequence: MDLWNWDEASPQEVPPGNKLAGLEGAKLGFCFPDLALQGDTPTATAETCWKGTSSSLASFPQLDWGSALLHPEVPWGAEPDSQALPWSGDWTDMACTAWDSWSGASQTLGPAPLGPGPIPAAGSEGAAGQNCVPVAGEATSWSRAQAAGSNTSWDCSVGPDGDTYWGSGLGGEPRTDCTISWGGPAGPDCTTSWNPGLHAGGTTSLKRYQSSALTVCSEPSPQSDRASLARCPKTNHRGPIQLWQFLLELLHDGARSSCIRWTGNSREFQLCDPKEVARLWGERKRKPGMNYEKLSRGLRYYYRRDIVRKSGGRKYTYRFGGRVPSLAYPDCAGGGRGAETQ
# In short: as §1
# ELF3 = molecular target: T11, ELF3 (Homo sapiens, UniProt P78545 1-371); conditions: protein: recombinant; tags: N-terminal GST; dsDNA, one strand shown
# T11 sequence: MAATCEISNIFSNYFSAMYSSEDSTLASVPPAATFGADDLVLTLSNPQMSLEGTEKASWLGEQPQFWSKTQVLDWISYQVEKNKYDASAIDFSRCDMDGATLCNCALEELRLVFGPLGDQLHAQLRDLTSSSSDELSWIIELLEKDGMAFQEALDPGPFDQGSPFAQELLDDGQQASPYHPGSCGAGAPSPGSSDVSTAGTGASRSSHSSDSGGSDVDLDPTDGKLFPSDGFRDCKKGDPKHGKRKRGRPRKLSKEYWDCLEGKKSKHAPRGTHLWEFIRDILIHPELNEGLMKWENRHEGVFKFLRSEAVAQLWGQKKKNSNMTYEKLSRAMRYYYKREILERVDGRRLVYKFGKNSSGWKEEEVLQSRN
# In short: as §1
# CRX = CRX (Homo sapiens, UniProt O43186 1-299); conditions: protein: recombinant; tags: N-terminal GST; dsDNA, one strand shown
# Sequence of CRX (O43186 whole entry): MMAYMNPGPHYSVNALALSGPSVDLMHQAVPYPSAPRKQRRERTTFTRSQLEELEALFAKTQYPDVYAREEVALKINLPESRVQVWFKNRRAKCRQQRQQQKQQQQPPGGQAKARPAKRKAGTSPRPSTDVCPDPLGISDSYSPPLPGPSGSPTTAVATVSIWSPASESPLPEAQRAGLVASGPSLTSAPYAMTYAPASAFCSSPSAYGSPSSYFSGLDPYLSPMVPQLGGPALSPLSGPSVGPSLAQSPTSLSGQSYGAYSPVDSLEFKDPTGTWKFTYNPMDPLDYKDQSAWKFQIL
# In short: as §1
# ETV1 = ETV1 (Homo sapiens, UniProt P50549 1-477); conditions: protein: recombinant; tags: N-terminal GST; dsDNA, one strand shown
# Sequence of ETV1 (P50549 whole entry): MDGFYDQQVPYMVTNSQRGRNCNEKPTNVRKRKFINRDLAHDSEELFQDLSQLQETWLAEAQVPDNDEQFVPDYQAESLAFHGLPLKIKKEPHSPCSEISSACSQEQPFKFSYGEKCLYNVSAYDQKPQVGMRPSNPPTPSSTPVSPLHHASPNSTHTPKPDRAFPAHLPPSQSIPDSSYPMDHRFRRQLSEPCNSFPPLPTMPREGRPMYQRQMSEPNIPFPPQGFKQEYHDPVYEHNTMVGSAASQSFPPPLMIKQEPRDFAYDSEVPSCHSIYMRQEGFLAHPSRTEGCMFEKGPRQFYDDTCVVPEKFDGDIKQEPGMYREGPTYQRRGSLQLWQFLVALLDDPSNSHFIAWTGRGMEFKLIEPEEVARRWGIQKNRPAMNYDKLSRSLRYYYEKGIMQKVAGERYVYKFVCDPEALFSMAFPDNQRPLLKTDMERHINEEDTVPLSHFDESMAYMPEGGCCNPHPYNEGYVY
# In short: as §1
sequence,measurement,setting,value
TCCCGC,binding signal,FLI1,"1.48 fold enrichment (6-mer frequency, TF over GST control)"
same,binding signal,ELK1,"1.53 fold enrichment (6-mer frequency, TF over GST control)"
same,binding signal,GABPA,"1.4 fold enrichment (6-mer frequency, TF over GST control)"
same,binding signal,ERG,"1.42 fold enrichment (6-mer frequency, TF over GST control)"
same,binding signal,ELF1,"1.47 fold enrichment (6-mer frequency, TF over GST control)"
same,binding signal,EHF,"1.52 fold enrichment (6-mer frequency, TF over GST control)"
same,binding signal,SPI1,"1.37 fold enrichment (6-mer frequency, TF over GST control)"
same,binding signal,SPIB,"1.48 fold enrichment (6-mer frequency, TF over GST control)"
same,binding signal,ELK3,"1.46 fold enrichment (6-mer frequency, TF over GST control)"
same,binding signal,FEV,"1.46 fold enrichment (6-mer frequency, TF over GST control)"
same,binding signal,ETV5,"1.41 fold enrichment (6-mer frequency, TF over GST control)"
same,binding signal,HSF1,"1.57 fold enrichment (6-mer frequency, TF over GST control)"
same,binding signal,SPIC,"1.46 fold enrichment (6-mer frequency, TF over GST control)"
same,binding signal,ELF4,"1.55 fold enrichment (6-mer frequency, TF over GST control)"
same,binding signal,ELK4,"1.26 fold enrichment (6-mer frequency, TF over GST control)"
same,binding signal,ETV2,"1.31 fold enrichment (6-mer frequency, TF over GST control)"
same,binding signal,ELF3,"1.36 fold enrichment (6-mer frequency, TF over GST control)"
same,binding signal,CRX,"1.42 fold enrichment (6-mer frequency, TF over GST control)"
same,binding signal,ETV1,"1.5 fold enrichment (6-mer frequency, TF over GST control)"
